Screening results deposited in PubChem BioAssay by National Center for Advancing Translational Sciences (NCATS).
FMDV antiviral: blocks foot and mouth disease virus | FMDV antiviral cell-based qHTS | Potency, µM (doses to about 57.9 µM), without a hit: at the top dose activity change, negative = inhibition, usual class: inhibitors | 410,000 compounds, 1.2% hits | AID 1159524; calls by dose curve; tested in HEK293T cells; further: read-out not given here; potency means the concentration at half of the fitted maximal effect; nearly all actives have a fitted effect of over 45% in size
VACV mCherry inh: vaccinia inhibition (mCherry reporter). Vaccinia virus mCherry reporter infection, fluorescence. Potency, µM (titrated, usually from 36.5 µM), inactives show at the top dose activity change, negative = inhibition, most hits filed as inhibitors. 310,000 compounds, 0.63% hits. AID 720579; calls by dose curve; tested in A549 cells; further: potency means the concentration at half of the fitted maximal effect; nearly all actives have a fitted effect of over 35% in size
Vaccinia Venus: inhibitors of vaccinia virus (Venus reporter). Vaccinia virus Venus reporter expression, fluorescence. Potency, µM (titrated, usually from 36.5 µM), for the others: at the top dose activity change, negative = inhibition, usual class: inhibitors. 330,000 compounds, 0.46% hits. AID 720580; calls by dose curve; tested in A549 cells; further: potency means the concentration at half of the fitted maximal effect; nearly all actives have a fitted effect of over 30% in size
HCMV antiviral: blocks human cytomegalovirus replication. AID 1259415. HFF cells, HCMV-luciferase reporter, 72 h; stronger effect = lower value. activity change, negative = inhibition, % at 57.5 µM. 410,000 compounds, 4.5% hits; in the data active means activity change below about -60%; inconclusive means no clear call, values can overlap the other calls; inactive means above about -39%
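Compounds were evaluated in HFFs infected with an HCMV luciferase reporter virus (MOI 1 PFU/cell). Luciferase in lysates collected 72 h post infection served as the replication measure.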
Marburg entry inh: blocks Marburg virus binding to or entry into cells; Marburg virus pseudotyped entry inhibition, cell reporter; Potency, µM (titrated, usually from 37.8 µM), without a hit: top-dose activity change, negative = inhibition, usual class: inhibitors; 300,000 compounds, 1.8% hits; calls by dose curve; tested in HEK293 cells; further: potency means the concentration at half of the fitted maximal effect
LASV entry inh: Lassa virus entry inhibition. Lassa virus pseudotype entry inhibition, cell reporter. Potency, µM (doses to about 37.9 µM), inactives show at the top dose activity change, negative = inhibition, actives largely listed as inhibitors. 300,000 compounds, 1.2% hits; calls by dose curve; tested in HEK293 cells; further: potency means the concentration at half of the fitted maximal effect; nearly all actives have a fitted effect of over 50% in size
Numbers without * were called inactive; ! = not active in a repeat; [ ] = dose if it differs, or a comment. Hits are enriched below; roughly 6.5% of the tested compounds scored in any of these assays. On the % scale 0 is the no-effect control and ±100 the full control effect.

Results for C=C1C(=O)[C@]23C[C@H]1CCC2[C@@]1(C)C(C[C@@H]3O)[C@](C)(C(=O)OC)CC[C@@H]1OC(C)=O (stereo partly specified) ?
FMDV antiviral: 8.9µM*; VACV mCherry inh: 3.2µM*; Vaccinia Venus: 1.8µM*; HCMV antiviral: -101*

How did COc1ccc(CC(N)c2csc(Nc3ncccn3)n2)cc1 (stereo unspecified) do in these assays?
FMDV antiviral: -22%; VACV mCherry inh: 13µM*; Vaccinia Venus: inconclusive; HCMV antiviral: inconclusive

How did Cn1cnc(S(=O)(=O)N2CCC(C(=O)Nc3ccc(C#N)cc3)CC2)c1 do in these assays?
FMDV antiviral: -13%; VACV mCherry inh: -7%; Vaccinia Venus: -2%; HCMV antiviral: 12; LASV entry inh: 10%[46.1 µM]

What do the screens show for `O=C(NC(=S)Nc1ccc(CN2CCOCC2)cc1)c1ccc([N+](=O)[O-])cc1`?
FMDV antiviral: inconclusive; HCMV antiviral: 32

How did O=C1NC(=Nc2ccccc2)S/C1=C\c1ccccc1 do in these assays?
FMDV antiviral: 70%; HCMV antiviral: -86*

Results for Cc1ccc2nc(N(Cc3cccnc3)C(=O)c3cccs3)sc2c1 ?
FMDV antiviral: 15%; VACV mCherry inh: -4%; Vaccinia Venus: -17%; HCMV antiviral: -28; LASV entry inh: inconclusive

Results for CC1(C(=O)NCc2ccccc2)CN(S(C)(=O)=O)CC(=O)N1Cc1ccco1 (stereo unspecified) ?
HCMV antiviral: -6

How did FC(F)(F)c1ccc(NCCc2ccccc2)nc1 do in these assays?
FMDV antiviral: 1%; VACV mCherry inh: inactive; Vaccinia Venus: -15%; HCMV antiviral: -34; Marburg entry inh: inconclusive; LASV entry inh: -13%[46.1 µM]

Results for CCOC(=O)N1CCc2c(sc3c2c(=O)n(-c2ccccc2C(F)(F)F)c(=O)n3Cc2ccccc2C)C1 ?
FMDV antiviral: 0%; VACV mCherry inh: -17%; Vaccinia Venus: -14%; HCMV antiviral: -101*; Marburg entry inh: -2%[46.1 µM]; LASV entry inh: -8%[46.1 µM]

Results for CCOc1ccc2[nH]c(=O)c(CN(CCN3CCCC3)C(=S)Nc3ccccc3OCC)cc2c1 ?
FMDV antiviral: -16%; HCMV antiviral: -64*

Results for COC(=O)CCn1nnc(-c2cccs2)n1 ?
FMDV antiviral: -18%; HCMV antiviral: -11; Marburg entry inh: 6%; LASV entry inh: 8%

What do the screens show for `CCc1cc2c3c(c1)C1(C(=O)N3C(C)(C)CC2C)C(C#N)=C(N)N2C(=C1C#N)Nc1ccccc12` (stereo unspecified)?
FMDV antiviral: inconclusive; VACV mCherry inh: inconclusive; Vaccinia Venus: -30%; HCMV antiviral: inconclusive; Marburg entry inh: inconclusive; LASV entry inh: 13µM*

What do the screens show for `Cc1ccc2cc(C#N)c(N3CCCN(C(=S)NCCCN(C)C)CC3)nc2c1`?
FMDV antiviral: -15%; VACV mCherry inh: -9%; Vaccinia Venus: inconclusive; HCMV antiviral: -5; Marburg entry inh: 7.1µM*; LASV entry inh: inconclusive

Results for Cc1ccc2[nH]c(C(=O)NCc3nc(-c4cccc(NC(=O)c5cc(C)oc5C)c4)oc3C)cc2c1 ?
FMDV antiviral: 2%; VACV mCherry inh: -16%; Vaccinia Venus: -11%

Results for Cc1ccc(Cl)cc1NC(=O)OCCN(C)C(=O)Nc1cc(Cl)ccc1C ?
HCMV antiviral: -32

Results for COc1ccc(-c2oc3ccccc3c2C(=O)OCc2ccc([N+](=O)[O-])cc2)cc1 ?
FMDV antiviral: -24%; VACV mCherry inh: -1%; Vaccinia Venus: -29%; HCMV antiviral: -62*

How did O=C(Nc1ccc(N2CCN(C(=O)c3ccccc3)CC2)cc1)c1cc2ccccc2o1 do in these assays?
FMDV antiviral: 14µM*; Vaccinia Venus: inconclusive; HCMV antiviral: -66*; Marburg entry inh: inconclusive; LASV entry inh: 14µM*

What do the screens show for `Cc1cccc2c1-c1sc(C(=O)NCc3ccccc3Cl)cc1CO2`?
FMDV antiviral: 40%; VACV mCherry inh: -7%; Vaccinia Venus: -1%; HCMV antiviral: -5; Marburg entry inh: inconclusive

How did O=C1S/C(=C\C=C\c2ccco2)C(=O)N1c1ccc(O)cc1 do in these assays?
FMDV antiviral: inconclusive; VACV mCherry inh: inactive; Vaccinia Venus: -14%; HCMV antiviral: inconclusive; Marburg entry inh: 21µM*; LASV entry inh: inconclusive

What do the screens show for `O=C(Cc1ccc(Cl)cc1Cl)Nc1cccc(S(=O)(=O)Nc2ccccc2F)c1`?
FMDV antiviral: -8%; VACV mCherry inh: -20%; Vaccinia Venus: -15%; HCMV antiviral: 9; Marburg entry inh: inconclusive; LASV entry inh: 7.3µM*

What do the screens show for `COc1ccc(C(=O)C2CCCN(C(=O)CCc3scnc3C)C2)c(C)c1` (stereo unspecified)?
FMDV antiviral: -19%; VACV mCherry inh: -7%; Vaccinia Venus: -16%; HCMV antiviral: -76*; Marburg entry inh: 4%[46.1 µM]; LASV entry inh: -22%[46.1 µM]

How did CCn1c(=O)cc(SCC(=O)Nc2ccc(C)cn2)c2ccccc21 do in these assays?
FMDV antiviral: 25%; VACV mCherry inh: inconclusive; Vaccinia Venus: 10µM*; HCMV antiviral: -95*

Results for Cc1sc2ncnc(N3CCC(C(=O)NNC(=O)COc4ccccc4Cl)CC3)c2c1C ?
FMDV antiviral: 35µM*; VACV mCherry inh: inconclusive; Vaccinia Venus: -23%; HCMV antiviral: -33; Marburg entry inh: inconclusive; LASV entry inh: 5%

How did CC(Sc1nnc(C2CC2)n1C1CC1)C(=O)c1ccc(Br)cc1 (stereo unspecified) do in these assays?
FMDV antiviral: -8%; VACV mCherry inh: -2%; Vaccinia Venus: -12%; HCMV antiviral: -62*; Marburg entry inh: -12%; LASV entry inh: -1%

What do the screens show for `COc1cccc(-c2nn(-c3ccc(C)cc3)cc2C(=O)N(C)CC(=O)Nc2cccc(F)c2)c1`?
FMDV antiviral: -11%; VACV mCherry inh: -28%; Vaccinia Venus: inconclusive; HCMV antiviral: 35; Marburg entry inh: inconclusive; LASV entry inh: inconclusive

What do the screens show for `COc1ccc(Cl)cc1C(=O)O/N=C(\N)c1ccccn1`?
FMDV antiviral: 35%; HCMV antiviral: 143

How did CCOc1ccc(CNC(=O)c2cnc(SC)nc2C)cc1 do in these assays?
FMDV antiviral: inconclusive; VACV mCherry inh: -3%; Vaccinia Venus: 0%; HCMV antiviral: -19; LASV entry inh: -4%[46.1 µM]

How did COc1ccc(CN2Cc3ccccc3OC(c3ccccc3OC)C2)c(O)c1 (stereo unspecified) do in these assays?
FMDV antiviral: -14%; VACV mCherry inh: -21%; Vaccinia Venus: -11%

Results for CCC(Cc1ccccc1)NCc1c(C(=O)O)c(C)n(Cc2ccccc2)c1C (stereo unspecified) ?
FMDV antiviral: -8%; VACV mCherry inh: -11%; Vaccinia Venus: -15%; HCMV antiviral: -74*; Marburg entry inh: inconclusive; LASV entry inh: -29%[46.1 µM]

How did CC(C)(C)c1cc(/C=C(\C#N)C(N)=S)cc(C(C)(C)C)c1O do in these assays?
FMDV antiviral: inconclusive; VACV mCherry inh: inconclusive; Vaccinia Venus: inconclusive; Marburg entry inh: 9.2µM*; LASV entry inh: 2.3µM*
